# Results filed as inconclusive are left out. Values without a mark were called inactive. The call rests on the fitted dose curve; in most records, active means well fitted cell-killing curve with a large enough effect in the repeat runs; inconclusive means weak or mixed curves; inactive means flat fitted curve, though single readings scatter.
# Test: qHTS assay to identify small molecule antagonists of the TGF-beta/Smad signaling pathway - cell viability counter screen (AID 1346824); further: nearly all actives have a fitted effect of over 50% in size
# Conditions: SBE-bla HEK293T viability, CellTiter-Glo luminescence; series mostly up to 76.8 µM; viability change, negative = cytotoxic: at the top concentration
# Source text: U.S. Tox21 Program National Center for Advancing Translational Sciences [NCATS] NIH Chemical Genomics Center [NCGC] U.S. Environmental Protection Agency [EPA] National Institutes of Environmental Health Sciences [NIEHS] National Toxicology Program [NTP] U.S. Food and Drug Administration [FDA] Tox21 Assay Overview: Transforming growth factor beta (TGF-beta) superfamily consists of a large number of structurally related dimeric proteins that act as hormones or local mediators in regulating a wide range of biological functions. This superfamily includes TGF-betas themselves, the bone morphogenetic proteins (BMPs) and the activins. These ligands induce oligomerization of serine/threonine receptor kinases and phosphorylate the cytoplasmic signaling molecules of Smad protein family. CellSensor SBE-bla HEK 293T cell line (Life Technologies, Carlsbad, CA), responsive to TGF-beta was used to screen Tox21 10K compound library for identification of agonists/antagonists of the Smad signaling pathway. This cell line contains a beta-lactamase reporter gene under control of the Smad binding element (SBE) stably integrated into HEK 293T cells. Also cytotoxicity of the compounds was tested in parallel by measuring the cell viability using CellTiter-Glo assay system in the same wells.
# Tox21 Assay Protocol Summary: SBE-bla HEK 293T cells were dispensed at 4,000/well in 5 uL of assay medium into black wall/clear-bottom 1536-well plates using a Multidrop Combi (ThermoFisher Scientific, Waltham, MA) dispenser. After the assay plates were incubated at 37 C and 5% CO2 for an overnight, 23 nL of compounds dissolved in DMSO, positive controls or DMSO only was transferred to the assay plate by a Pintool station (Kalypsys, San Diego, CA). Compound transfer was followed by the addition of 1 uL of 0.25 ng/mL TGF-beta1 or assay buffer using two separate tips of Flying Reagent Dispenser (FRD, Aurora Discovery, San Diego, CA). The assay plates were incubated at 37 C and 5% CO2 for 5 hr. One uL of LiveBLAzer B/G FRET substrate (Life Technologies) was added using a Flying Reagent Dispenser (FRD, Aurora Discovery, San Diego, CA) and the plates were incubated at room temperature for 2 hr. Fluorescence intensity (405 nm excitation, 460 nm and 530 nm emissions) was measured using an Envision plate reader (PerkinElmer, Shelton, CT). For cytotoxicity read, 4 uL of CellTiter-Glo reagent (Promega Corporation, Madison, WI) was added to each well of the assay plates using FRD. After 30 min incubation at room temperature, the luminescence intensity was measured using ViewLux plate reader (PerkinElmer).
# On the % scale 0 is the no-effect control and ±100 the full control effect.
row,SMILES,"viability change, negative = cytotoxic"
1,CCCCCOC(=O)Nc1nc(=O)n([C@@H]2O[C@H](C)[C@@H](O)[C@H]2O)cc1F,7.12% [at 35.3 µM]
2,Cc1ncc(CSSCc2cnc(C)c(O)c2CO)c(CO)c1O,-3.66% [at 35.3 µM]
3,CO[Si](CCCNCCC[Si](OC)(OC)OC)(OC)OC,6.46%
4,CCCCC1CCCCC(=O)O1 (stereo not given),8.43%
5,CC(=O)O[C@H](CC(=O)[O-])C[N+](C)(C)C,13.3%
6,C#CC(C)(O)CC(C)C (stereo not given),-2.82%
7,CC(C)c1ccc2oc3nc(N)c(C(=O)O)cc3c(=O)c2c1,-3.53% [at 35.3 µM]
8,CC(C)CCCC(C)NCCC(C)C (stereo not given),0.206% [at 35.3 µM]
9,CCCCCN(CCCCC)C(=O)C(CCC(=O)O)NC(=O)c1ccc(Cl)c(Cl)c1 (stereo not given),-8.6% [at 35.3 µM]
10,CC(C=O)Cc1ccc(C(C)C)cc1 (stereo not given),1.56%
11,CCCCc1ccc(N)cc1,-9.1%
12,CCCC=O,-13.5%
13,CCCC(C)C(=O)O (stereo not given),-8.2%
14,OC[C@H]1O[C@@H]2O[C@H]3[C@H](O)[C@@H](O)[C@@H](O[C@H]4[C@H](O)[C@@H](O)[C@@H](O[C@H]5[C@H](O)[C@@H](O)[C@@H](O[C@H]6[C@H](O)[C@@H](O)[C@@H](O[C@H]7[C@H](O)[C@@H](O)[C@@H](O[C@H]8[C@H](O)[C@@H](O)[C@@H](O[C@H]9[C@H](O)[C@@H](O)[C@@H](O[C@H]1[C@H](O)[C@H]2O)O[C@@H]9CO)O[C@@H]8CO)O[C@@H]7CO)O[C@@H]6CO)O[C@@H]5CO)O[C@@H]4CO)O[C@@H]3CO,-5.71% [at 35.3 µM]
15,CCC(=O)c1cccc(Cl)c1,12.7%
16,COc1ccc2cc(C=O)ccc2c1,-2.54% [at 35.3 µM]
17,CCO[Si](CCCN=C=O)(OCC)OCC,12.3%
18,C=C(C)C(=O)NCCCN(C)C,3.94%
19,C/C=C1\C(=O)C[C@H]2[C@@H]3CCC4=CC(=O)CC[C@]4(C)[C@H]3CC[C@]12C,-12% [at 35.3 µM]
20,CC(C)COC(=O)C(C)C,-0.619%

row,SMILES,"viability change, negative = cytotoxic"
1,CCCCOCC(C)OCC(C)O (stereo not given),-4.98%
2,O=C1OC(=O)c2cc([N+](=O)[O-])ccc21,-1.42%
3,OCC(O)[C@@H](O)[C@H](O)[C@H](O)CO[C@H]1O[C@H](CO)[C@@H](O)[C@H](O)[C@H]1O (stereo not given in full),-8.12%
4,CCC(C)OC(=O)N1CCCCC1CCO (stereo not given),-1.35%
5,NS(=O)(=O)c1cc(C2(O)NC(=O)c3ccccc32)ccc1Cl (stereo not given),5.04% [at 35.3 µM]
6,CCCCN(CCO)CCO,-14.9%
7,CCn1cc(C(=O)O)c(=O)c2cc(F)c(N3CCN(C)CC3)cc21,3.51% [at 15.8 µM]
8,CCCCCCCCN(C)CCCCCCCC,4.43%
9,N#CC1(O)CCCCC1,19%
10,OC1OC[C@@H](O)[C@H](O)[C@H]1O (stereo not given in full),2.24%
11,CNC(=O)c1c(I)c(NC(=O)CCCCC(=O)Nc2c(I)c(C(=O)O)c(I)c(C(=O)NC)c2I)c(I)c(C(=O)O)c1I,-9.55% [at 35.3 µM]
12,OCC(CO)(CO)COCC(CO)(CO)CO,0.648%
13,CCCOCC(C)OCC(C)O (stereo not given),7.45%
14,C#CC(O)C(CC)CCCC (stereo not given),-10.3%
15,CCN1CCCC1CNC(=O)c1cc(S(N)(=O)=O)ccc1OC (stereo not given),-12.9%
16,COC(C(=O)O)c1ccccc1 (stereo not given),-0.441%
17,OC/C=C/c1ccccc1,-12.9%
18,CCCCCCCCCCCl,-6.48%
19,COc1cccc(OC)c1,-1.77%
20,O=C(O)/C=C/c1ccc(/C=C/C(=O)O)cc1,10.5% [at 35.3 µM]

# From PubChem BioAssay (Tox21)
